# Data: PubChem BioAssay AID1745849 (National Center for Advancing Translational Sciences (NCATS), 2022)
# The campaign covered roughly 2,100 compounds. About 320 (15%) were called active. Inconclusive results (about 52%) are left out. The list shows a part of the results. Unmarked numbers belong to inactive results. The call rests on the fitted dose curve; in most records, active means well fitted cell-killing curve with a large enough effect; inconclusive means small, poorly fitted or top-dose-only effect, or effect the other way; inactive means flat fitted curve, though single readings scatter.
# Assay: Viability Counterscreen for CMV-Luciferase Assay of Inhibitors of ATXN expression; further: nearly all actives have a fitted effect of over 55% in size
# Conditions: HEK-293 CMV-luciferase cells viability, protease fluorescence, 24 h; activity change, negative = cytotoxicity: at the top concentration
# Outline: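 In the same wells, a multiplexed format measured viability and then the CMV-luciferase signal in HEK-293 cells following 24 hr compound exposure at several concentrations. The viability substrate was Gly-Phe-AFC at 25 uM final.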
# On the % scale 0 is the no-effect control and ±100 the full control effect; potency means the concentration at half of the fitted maximal effect.
Compound,"activity change, negative = cytotoxicity",Potency
COc1ccc2nc(C)c3c(c2c1)OC(C(C)(Cl)Br)C3 (centres undefined),-24.3%,–
NNc1nc(N)c2c(n1)-c1ccccc1CC21CCCC1,-20.6% [at 57.5 µM],–
COc1ccc(NC(=O)N2CCN(c3nc(-c4cccc(OC)c4)cs3)CC2)cc1,-19.1%,–
COc1ccc(C(=O)c2c(C)c3ccccc3n2CC(O)CNC(C)C)cc1 (centres undefined),–,17.8 µM (active)
CN1CCN(CC#CCn2c3ccccc3c3ccccc32)CC1,-3.45% [at 57.5 µM],–
O=C1N(c2ccccc2)C[C@@H]2C[C@@H](c3cc4ccccc4o3)N3CCC[C@@]123,–,0.355 µM (active)
CCN(CC)CCCNc1nc2ccccc2c2nc(-c3ccncc3)nn12,–,15.8 µM (active)
Cc1sc2cc3c(c(C(=O)c4ccccc4)[n+]2c1C)-c1cccc2cccc-3c12,–,10 µM (active)
CN1CCN(c2nc(-c3ccccn3)nc3ccccc23)CC1,-17.1% [at 57.5 µM],–
Cc1c(OCC(=O)NC2CC(C)(C)NC(C)(C)C2)ccc2c1oc(=O)c1ccccc12,-15.9%,–
OCCN1CCN(C2CCC(c3ccc(F)cc3)c3ccc(F)cc32)CC1 (centres undefined),-5.95% [at 57.5 µM],–
Cc1ccc(Nc2c(-c3ccccn3)nc3cc(C)ccn23)cc1,–,3.55 µM (active)
O=C(Oc1c(CN2CCOCC2)cc(Cl)c2cccnc12)c1ccccc1F,18.9% [at 57.5 µM],–
O=c1c2c(nc3c(-c4ccc(Cl)cc4)c[nH]n13)CCC2,-20.6%,–
CN(C)CCNC(=O)c1cccc(-c2cnc3c(NC=O)cc(-c4cccc(C(F)(F)F)c4)cn23)c1,–,22.4 µM (active)
O=C(c1c(F)cccc1F)N1CCCC(c2nc(-c3ccc(Cl)cc3)no2)C1 (centres undefined),-6.28% [at 57.5 µM],–
Cc1ccc2nc(SCc3ccc([N+](=O)[O-])cc3)[nH]c2c1,-7.46%,–
COc1ccc(CNC(=O)CSc2nc(-c3ccccc3)cc(-c3cccs3)c2C#N)cc1,-20.3%,–
CCOC(=O)c1c(C)sc2c1N(C(=O)CN(CC)CC)c1cc(Cl)ccc1S2,–,15.8 µM (active)
O=C(N/N=C(\Cc1ncc[nH]1)c1ccccc1)c1cccnc1,-16.1%,–
Fc1ccc2[nH]c3c(N4CCSCC4)ncnc3c2c1,–,17.8 µM (active)
CN1C/C(=C/c2cccnc2)C(=O)/C(=C/c2cccnc2)C1,0.33%,–
Cc1nc(Oc2ccc(S(=O)(=O)N3CCOCC3)cc2Cl)c2c3c(sc2n1)CCCC3,-19.1%,–
COc1cccc(C(=O)NC2CC3CCCC(C2)N3CC(=O)Nc2ccccc2C(F)(F)F)c1 (centres undefined),-15.7% [at 57.5 µM],–
O=C(c1cc(COc2cccc(C(F)(F)F)c2)on1)N1CCC(c2ccncc2)CC1,-7.2%,–

Compound,"activity change, negative = cytotoxicity",Potency
Cc1ccc(C(=O)COC(=O)c2ccc3c(c2)C(=O)N(c2cccc4ncccc24)C3=O)cc1,–,22.4 µM (active)
CN(C)CCCNc1nc2cc(-c3cccc(Cl)c3)sc2c(=O)n1C,-16.2% [at 57.5 µM],–
COC(=O)c1c(NC(=O)c2ccc([N+](=O)[O-])o2)sc2c1CCN(C(C)C)C2,–,15.8 µM (active)
Cc1ccc2nc3cc([N+](=O)[O-])cc([N+](=O)[O-])c3cc2c1,–,11.2 µM (active)
Cc1cc(N/N=C/c2ccc(O)cc2O)nc(-n2nc(C)cc2C)n1,–,10 µM (active)
Cc1nnc(SC(C)C(=O)Nc2ccc(Cl)cn2)n1Cc1ccccc1 (centres undefined),-1.27% [at 57.5 µM],–
CCCCC(=O)NC(c1ccco1)c1cc(Cl)c2cccnc2c1O (centres undefined),12.6% [at 57.5 µM],–
OC(c1cc(F)cc(Cl)c1)c1ncc(-c2cccc(C(F)(F)F)c2)[nH]1 (centres undefined),-10.7%,–
Cc1cc(Cl)ccc1-c1cc2nc(NCCCN(C)C)n(C)c(=O)c2s1,-11.6%,–
CCc1cc2c(N3CCN(c4nnc(CC)s4)CC3)ncnc2s1,-8.2%,–
CCc1ccc(N(CC)C(=O)c2ccc3c(Cl)c4c(nc3c2)CCC4)cc1,-27.5%,–
CC(C)(CC(=O)N1CCN(c2ccc(Cl)cc2)CC1)CC1=NS(=O)(=O)c2ccccc2N1,-18.6%,–
Cc1[nH]n(-c2cccc3ccccc23)c(=O)c1/C=N/NC(=O)c1cccc([N+](=O)[O-])c1,–,11.2 µM (active)
c1cnc2c(c1)ccc1cccnc12,–,5.01 µM (active)
CCC(C)n1cnc2c(c1=O)c1nc3ccccc3nc1n2-c1ccc2c(c1)OCCO2 (centres undefined),8.96% [at 57.5 µM],–
COc1ccccc1C(=O)NNC(=O)c1nn(Cc2ccccc2)c(=O)c2ccccc12,–,22.4 µM (active)
CCOC(=O)c1c(NC(=O)C(Sc2ccccc2)c2ccccc2)sc(C(=O)N(C)C)c1C (centres undefined),-14.8% [at 57.5 µM],–
CCOc1ccc(/C=N/NC(=O)C(O)c2ccccc2)c(O)c1 (centres undefined),-21.2%,–
Cc1ccc2c(Cl)cc(Cl)c(OCC(=O)Nc3cc(S(=O)(=O)N(C)C)ccc3C)c2n1,-8.55%,–
C(=N\NC(=Nc1ccccc1)c1ccccn1)/c1ccccn1,-16.1% [at 57.5 µM],–
O=C(Nc1cccnc1)C1Cc2c(-c3ccc4c(c3)OCO4)ccnc2O1 (centres undefined),-12.2%,–
COc1ccc2c(c1)[nH]c1c(=O)n(/N=C/C3C(C)C=C(C)CC3C)c(=O)[nH]c12 (centres undefined),–,20 µM (active)
CN(CCc1ccccc1)c1cc2c(c3c1ccn3C)C1CCC2O1 (centres undefined),6.97% [at 57.5 µM],–
CCC(C)(C)c1ccc(OCCCC[n+]2ccccc2)c(C(C)(C)CC)c1,-7.4%,–
